Test results: PubChem BioAssay (NCATS)
Where “and” joins values, the source holds several entries; their conditions need not be identical. Equal entries are not always repeated. Inconclusive results are not listed. Where a call stands in place of a potency, no number is given. Values without a mark were called inactive. Calls of active or inactive are those of the source. Calls follow the shape of the dose curve; as a rule, active = well fitted curve in the direction sought with a large enough effect; inconclusive = small, poorly fitted or top-dose-only effect, or another doubt; inactive = no such curve, though single readings can be large; an effect the other way counts as inactive or inconclusive. Square brackets hold non-standard residues; d marks the D form. Peptide text beside a SMILES is read from it. 2Abz = Nc1ccccc1C(=O)O

Assays:
[1] = biological target: Cellular tumor antigen p53 (Homo sapiens) (UniProt P04637); assay: Primary qHTS for small molecule compounds that upregulate eGFP-tagged delta133p53alpha (in N-terminal) cells. (AID 2060322); conditions: NCI-H358 eGFP-delta133p53alpha fluorescence, 24 h; activation: stronger effect = higher value; also: nearly all actives have a fitted effect of over 75% in size; also: potency is read from the fitted curve at half-maximal effect
How it was run: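 NCI-H358 cells pre-induced 24 h with 10 ng/ml doxycycline to express N-terminal eGFP-delta133p53alpha, then dosed 24 h at 37C without doxycycline; fixed, Hoechst-stained, GFP intensity by laser scanning cytometry, normalized to DMSO (0%) and 57.5 uM 5-azacytidine (100%).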

[2] = biological target: Aldehyde dehydrogenase, mitochondrial (Homo sapiens) (UniProt P05091); assay: qHTS for Inhibitors of the Aldehyde Dehydrogenase Family (ALDH2) Primary screen (AID 2061308); conditions: ALDH2 enzyme inhibition qHTS, 1536-well; series mostly up to 56 µM; also: nearly all actives have a fitted effect of over 55% in size
[3] = biological target: Retinaldehyde dehydrogenase 3 (Homo sapiens) (UniProt P47895); assay: qHTS for Inhibitors of the Aldehyde Dehydrogenase Family (ALDH1A3) Primary screen (AID 2061315); conditions: ALDH inhibition qHTS; series mostly up to 56 µM

Chain of Cellular tumor antigen p53 (Homo sapiens) (P04637 whole entry, looked up): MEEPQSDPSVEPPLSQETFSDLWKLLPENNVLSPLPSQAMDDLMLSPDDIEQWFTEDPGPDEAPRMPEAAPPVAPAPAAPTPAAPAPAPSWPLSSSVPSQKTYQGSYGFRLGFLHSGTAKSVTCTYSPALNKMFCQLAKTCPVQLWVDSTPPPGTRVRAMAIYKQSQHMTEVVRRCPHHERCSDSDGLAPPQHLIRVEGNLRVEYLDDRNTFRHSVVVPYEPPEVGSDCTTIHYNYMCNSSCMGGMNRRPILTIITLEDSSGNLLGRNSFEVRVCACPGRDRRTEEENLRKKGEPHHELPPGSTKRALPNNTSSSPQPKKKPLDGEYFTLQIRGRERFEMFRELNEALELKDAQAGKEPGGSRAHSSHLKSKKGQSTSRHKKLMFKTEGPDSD

SMILES | activation [1] | Potency [2] | Potency [3] | activity change, negative = inhibition [2] | activity change, negative = inhibition [3] | Potency [1]
COC1C(CO)OC(n2cnc3c(=O)[nH]cnc32)C1O (stereo not drawn) | -12.2% | inactive | inactive | – | – | –
O=C(Nc1cc(C(F)(F)F)ccc1N1CCCCC1)c1ccncc1 | -17.9% | inactive | inactive | – | – | –
CC(C(=O)O)C1CCC2(C)C3C(=O)C=C4C(CCC(=O)C4(C)C)C3(C)CCC12C (stereo not drawn) | -15.2% | inactive | inactive | – | – | –
CC(=O)OC[C@H]1O[C@H](O[C@]2(CO)O[C@H](CO)[C@@H](OC(=O)/C=C/c3ccccc3)[C@@H]2O)[C@H](O)[C@@H](O)[C@@H]1O | -0.763% | inactive | inactive | – | – | –
C[C@@H]1O[C@@H](O[C@H]2[C@H](O)[C@@H](O)[C@H](OC[C@H]3O[C@@H](OC(=O)[C@]45CCC(C)(C)C[C@H]4C4=CCC6[C@@]7(C)CC[C@H](O[C@@H]8OC[C@H](O)[C@H](O[C@@H]9O[C@H](CO)[C@@H](O)[C@H](O)[C@H]9O)[C@H]8O)[C@@](C)(CO)C7CC[C@@]6(C)[C@]4(C)CC5)[C@H](O)[C@@H](O)[C@@H]3O)O[C@@H]2CO)[C@H](O)[C@H](O)[C@H]1O (stereo partly drawn) | -10.7% | – | – | 1.57% [at 11.2 µM] | 14.6% [at 11.2 µM] | –
CC12CCC(=O)C=C1C(O)CC1C2C(O)CC2(C)C1CC[C@]2(O)C(=O)CO (stereo partly drawn) | 5.67% | inactive | inactive | – | – | –
CC(C)(O)c1ccc2c(c1)C(O)CC1C(C)(C(=O)O)CCCC21C (stereo not drawn) | 5.34% | inactive | inactive | – | – | –
CC(=O)OCC1OC(O[C@H]2CC[C@]34C[C@]35CC(O)[C@]3(C)[C@@H]([C@H](C)CC/C=C(\C)C(=O)O)C(O)C[C@@]3(C)C5CC[C@H]4C2(C)C)C(O)C(O)C1OC1OCC(O)C(O)C1O (stereo partly drawn) | -13% | inactive | inactive | – | – | –
CC(=O)/C=C/C1(O)C(C)(C)CC(O)CC1(C)O (stereo not drawn) | 12.2% | inactive | inactive | – | – | –
CCC(C)/C=C(C)/C=C/C1=CC2=C(Cl)C(=O)C(C)(OC(C)=O)C(=O)C2=CN1C1CCCCN(C(CCC(N)=O)C(=O)O)C1=O (stereo not drawn) | 2.68% | inactive | inactive | – | – | –
CC(=O)OC1CC(O)(C(C)C)C2C(OC(=O)c3ccc(O)cc3)C=C(C)C(=O)CC12C (stereo not drawn) | 29.8% | inactive | inactive | – | – | –
N#Cc1ccc(Nc2nc(-c3ccc(O)cc3O)cs2)cc1C(F)(F)F | – | inactive | inactive | – | – | 26.9 µM (active)
CC(C)c1ccc2c(c1)C(=O)CC1C(C)(C(=O)O)CCCC21C (stereo not drawn) | 3.57% | inactive | inactive | – | – | –
C=C1C(=O)O[C@@H]2C[C@H](C)C3=CC(=O)[C@H](O)[C@@]3(C)C[C@H]12 | – | inactive | inactive | – | – | 30.1 µM (active)
O=C(O)CCCCCC[C@H]1C(=O)NC(=O)N1CC[C@@H](O)C1CCCCC1 | -1.67% | inactive | inactive | – | – | –
COc1cc2c(cc1O)[C@H](c1ccc(O[C@@H]3O[C@H](CO)[C@@H](O)[C@H](O)[C@H]3O)c(OC)c1)[C@@H](CO)[C@](O)(CO)C2 | -15.3% | inactive | inactive | – | – | –
CC(C)(O[C@@H]1O[C@H](CO)[C@@H](O)[C@H](O)[C@H]1O)C(OC(=O)/C=C\c1ccc(O)cc1)C(=O)OCc1ccc(O[C@@H]2O[C@H](CO)[C@@H](O)[C@H](O)[C@H]2O)cc1 (stereo partly drawn) | -8.4% | inactive | inactive | – | – | –
C=C1C2(C)CC3C4(C)C=CC(=O)OC(C)(C)C4CCC3(C)C1(C(=O)OC)C(=O)C(C)(O)C2=O (stereo not drawn) | -21.4% | inactive | inactive | – | – | –
COCCN(C)Cc1ccc2nc3sc(C(=O)N(C)C4CCCCC4)cn3c2c1 | 15.7% | inactive | inactive | – | – | –
O=C(O)Cc1cn([C@@H]2OC[C@@H](O[C@@H]3O[C@H](CO)[C@@H](O)[C@H](O)[C@H]3O)[C@H](O)[C@H]2O[C@@H]2O[C@H](CO)[C@@H](O)[C@H](O)[C@H]2O)c2ccccc12 | -7.63% | inactive | inactive | – | – | –
C[C@@H]1[C@H]2[C@H](O[C@@H]3O[C@H](CO)[C@@H](O)[C@H](O)[C@H]3O)OC=C(C(=O)O)[C@H]2C[C@@H]1OC(=O)/C=C/c1ccc(O)cc1 | 18.8% | inactive | inactive | – | – | –
CCC(C)C(=O)O[C@H]1C[C@](C)(O)[C@]23OC(C)(C)[C@H](C[C@H](OC(=O)c4ccccc4)[C@]2(COC(C)=O)[C@H]1OC(=O)C(C)CC)[C@H]3OC(C)=O (stereo partly drawn) | 11.5% | inactive | inactive | – | – | –
Nc1nc(-n2cc(C(=O)O)c(=O)c3cc(F)c(N4CC(O)C4)c(Cl)c32)c(F)cc1F | 13% | inactive | inactive | – | – | –

SMILES | activation [1] | Potency [2] | Potency [3] | activity change, negative = inhibition [2] | activity change, negative = inhibition [3] | Potency [1]
CC1(C)[C@@H](O[C@H]2O[C@H](C(=O)O)[C@@H](O)[C@H](O)[C@H]2O[C@@H]2O[C@H](C(=O)O)[C@@H](O)[C@H](O)[C@H]2O)CC[C@]2(C)[C@H]3C(=O)C=C4[C@@H]5C[C@@](C)(C(=O)O)CC[C@]5(C)CC[C@@]4(C)[C@]3(C)CC[C@@H]12 | -7.67% | inactive | inactive | – | – | –
Fc1ccc(-c2c3cccc(C(F)(F)F)c3nn2Cc2ccc(F)cc2Cl)cc1 | -8.11% | inactive | inactive | – | – | –
C/C=C(\C)C(=O)O[C@H]1[C@@H](O[C@]2(COC(=O)CC(C)C)O[C@H](COC(=O)C(C)CC)[C@@H](OC(C)=O)[C@@H]2O)O[C@H](COC(C)=O)[C@@H](O)[C@@H]1O (stereo partly drawn) | 9.16% | inactive | inactive | – | – | –
O=c1cc(N2CCN(c3cccc(C(F)(F)F)c3)CC2)[nH]c(=O)n1C1CCCCC1 | 25% | inactive | inactive | – | – | –
C=C(C)[C@@H]1CC[C@](C)(O)[C@@H](OC(=O)c2ccccc2)C1 | -15.2% | inactive | inactive | – | – | –
C1CCN2CC3C[C@@H](CN4CCCC[C@@H]34)[C@H]2C1 | -23.2% | inactive | inactive | – | – | –
C=C1CCC2[C@](C)(CCC[C@@]2(C)C=O)[C@H]1CC/C(C)=C/CO (stereo partly drawn) | 11.5% | inactive | inactive | – | – | –
CC1=CC(=O)[C@]2(O[C@@H]3O[C@@H](C)[C@H](O)[C@@H](O)[C@H]3O)C=CO[C@@H](O[C@@H]3O[C@H](CO)[C@@H](O)[C@H](O)[C@H]3O)[C@H]12 | -18.3% | inactive | inactive | – | – | –
CC1(C)CC[C@]2(C(=O)OC3OC(CO)C(O)C(O)C3O)CC[C@]3(C)C(=CCC4[C@@]5(C)C[C@@H](O)[C@H](OC6OC(C(=O)O)C(O)C(O)C6O)C(C)(C)C5CC[C@]43C)[C@@H]2C1 (stereo partly drawn) | -2.29% | inactive | inactive | – | – | –
CC(C)(O)/C=C1/C(=O)C(C)(C)C(=O)C(C)(C)C1(O)O[C@@H]1O[C@H](COC(=O)c2cc(O)c(O)c(O)c2)[C@@H](O)[C@H](O)[C@H]1O (stereo partly drawn) | 0.763% | inactive | inactive | – | – | –
Cc1ccc2c(n1)Oc1ccc(C(C)C(=O)OCC(=O)N(C)C)cc1C2 (stereo not drawn) | -12.6% and -10.9% | inactive | inactive | – | – | –
C[C@@H]1CC[C@]2(C(=O)O)CC[C@]3(C)C(=CCC4[C@@]5(C)C[C@@H](O)[C@H](O)[C@@](C)(CO)C5CC[C@]43C)C2[C@]1(C)O (stereo partly drawn) | 29.5% | inactive | inactive | – | – | –
COC(=O)C1=CO[C@@H](O[C@@H]2O[C@H](CO)[C@@H](O)[C@H](O)[C@H]2O)C2C1CC(O)C2C (stereo partly drawn) | 2.29% | inactive | inactive | – | – | –
CCN1C(=O)c2ccccc2C1Nc1ccc(OCCN2CCCCC2)cc1 (stereo not drawn) | -18.4% | inactive | inactive | – | – | –
NC(=O)c1csc(C2OC(CO)C(O)C2O)n1 (stereo not drawn) | -7% | inactive | inactive | – | – | –
CCC(C)C1NC(=O)C2CCCN2C(=O)C(C(C)C)NC(=O)c2ccccc2NC(=O)C(Cc2ccc(O)cc2)NC(=O)C(C)NC(=O)C(C(C)O)NC1=O (stereo not drawn) (cyclo([2Abz]VPITAY); configuration not given here) | 0.763% | inactive | inactive | – | – | –
CC1(C)CC[C@]2(C(=O)O[C@@H]3O[C@H](CO)[C@@H](O)[C@H](O)[C@H]3O)CC[C@]3(C)C(=CCC4[C@@]5(C)C[C@H](O)[C@H](O[C@@H]6O[C@H](C(=O)O)[C@@H](O)[C@H](O)[C@H]6O)[C@@](C)(CO)C5CC[C@]43C)C2C1 (stereo partly drawn) | -11.6% | – | – | 12.5% [at 11.2 µM] | 11% [at 11.2 µM] | –
CC(=O)OC[C@@]12[C@@H](OC(C)=O)C[C@@H](C)[C@](C)([C@@H]3C[C@H]4C=CO[C@H]4O3)[C@H]1CCC[C@]21CO1 | 0% | inactive | inactive | – | – | –
COc1cc(/C=C/C(=O)O)ccc1O[C@@H]1O[C@H](CO)[C@@H](O)[C@H](O)[C@H]1O[C@@H]1OC[C@](O)(CO)[C@H]1O | -13% | inactive | inactive | – | – | –
C=C(C)[C@@H]1CC[C@]2(C(=O)O)CC[C@]3(C(=O)O)[C@H](CCC4[C@@]5(C)CCC(=O)C(C)(C)C5CC[C@]43C)C12 (stereo partly drawn) | 33.9% | inactive | inactive | – | – | –
COC(=O)C1=CO[C@@H](O[C@@H]2O[C@H](CO)[C@@H](O)[C@H](O)[C@H]2O)[C@@H]2[C@@](C)(O)[C@@H](OC(=O)/C=C/c3ccc(O)cc3)C[C@]12O | -0.763% | inactive | inactive | – | – | –
Cc1cc(N2CCCCC2)nc2ccccc12 | 13.7% | inactive | inactive | – | – | –
C[C@@H]1O[C@@H](O[C@H]2[C@H](OC(=O)[C@]34CCC(C)(C)C[C@H]3C3=CCC5[C@@]6(C)C[C@@H](O)[C@@H](O)[C@@](C)(CO)C6[C@H](O)C[C@@]5(C)[C@]3(C)CC4)OC[C@H](O)[C@@H]2O)[C@H](O)[C@H](O)[C@H]1O[C@@H]1OC[C@@H](O)[C@H](O[C@H]2O[C@H](C)[C@@H](O)[C@H](O)[C@@H]2O)[C@H]1O (stereo partly drawn) | -2.68% | inactive | inactive | – | – | –
